Measured values: PubChem BioAssay (Tox21)
Results filed as inconclusive are left out. Entries that show only a call come without a potency. The source made the active and inactive calls. The call rests on the fitted dose curve; in most records, active means well fitted cell-killing curve with a large enough effect in the repeat runs; inconclusive means weak or mixed curves, or effect the other way; inactive means no such curve, though single readings can be large or run the other way.

Test: qHTS assay for small molecule activators of the heat shock response signaling pathway - cell viability counter screen (AID 743209); further: nearly all actives have a fitted effect of over 50% in size
Conditions: HSE-bla HeLa viability, CellTiter-Glo luminescence, 5 h; series mostly up to 62.6 µM
Text: U.S. Tox21 Program National Center for Advancing Translational Sciences [NCATS] NIH Chemical Genomics Center [NCGC] U.S. Environmental Protection Agency [EPA] National Institutes of Environmental Health Sciences [NIEHS] National Toxicology Program [NTP] U.S. Food and Drug Administration [FDA] Tox21 Assay Overview: Various chemicals, environmental and physiological stress conditions may lead to the activation of heat shock response/ unfolded protein response (HSR/UPR). There are three heat shock transcription factors (HSFs) (HSF-1, -2, and -4) mediating transcriptional regulation of the human HSR. To identify the compounds that activate HSR signaling, HSE-bla HeLa cell line (Invitrogen, Carlsbad, CA, USA) containing a beta-lactamase reporter gene under the control of the heat shock response elements was used to screen Tox21 10K compound library. The cytotoxicity of the Tox21 compound library against the HSE-bla HeLa cell line was tested in parallel by measuring the cell viability using CellTiter-Glo assay (Promega, Madison, WI) in the same wells.
Tox21 Assay Protocol Summary: The CellSensor HSE-bla HeLa cells (Invitrogen, Carlsbad, CA, USA) were dispensed at 1500 cells/6uL/well into 1536-well black wall/clear bottom plates using a Multidrop combi (Thermo Fisher Scientific, Waltham, MA) dispenser. After the assay plates were incubated at 37 C and 5% CO2 overnight, 23 nL of compounds dissolved in DMSO, positive controls or DMSO only was transferred to the assay plate by a Pintool station (Kalypsys, San Diego, CA). The plates were incubated at 37 C for 5 h. After 1 uL of LiveBLAzerTM B/G FRET substrate was added using a Flying Reagent Dispenser (FRD, Beckman Coulter, Indianapolis, IN, USA), the plates were incubated at room temperature for 2.5 h, and fluorescence intensity was measured by an Envision plate reader (PerkinElmer, Shelton, CT). For cell viability readout that measures cytotoxicity, 3 ul/well of CellTiter-Glo reagent was added into the assay plates using a FRD. After 30 min incubation at room temperature, the luminescence intensity in the plates was measured using a ViewLux (PerkinElmer) plate reader.

Row | SMILES | Potency
1 | C1CCNCC1 | inactive
2 | Cc1nc(N(C)C)nc(OC(=O)N(C)C)c1C | inactive
3 | C[C@H](N)[C@H](O)c1ccc(O)c(O)c1 | inactive
4 | Nc1ccccc1C(=O)OCC(O)CO (stereo not given) | inactive
5 | COCc1cnc(C2=NC(C)(C(C)C)C(=O)N2)c(C(=O)O)c1 (stereo not given) | inactive
6 | CCCC1CCCCN1 (stereo not given) | inactive
7 | O=C(O)C(Cl)(Cl)Br | inactive
8 | O=CC=O | inactive
9 | Cc1cccc(C)c1NC1=NCCCS1 | inactive
10 | CC(O)CN1CCN(CC(=O)[O-])CCN(CC(=O)[O-])CCN(CC(=O)[O-])CC1.[Gd+3] (stereo not given) | inactive
11 | Nc1c(Br)cc(Br)c2c1C(=O)c1ccccc1C2=O | inactive
12 | CCOP(=O)(SC(C)CC)N1CCSC1=O (stereo not given) | inactive
13 | CCCC[P+](CC)(CCCC)CCCC (tested in a mixture with another compound) | inactive
14 | CCCN(CCOc1c(Cl)cc(Cl)cc1Cl)C(=O)n1ccnc1 | inactive
15 | C=CC(C)(CCC=C(C)C)OC(=O)c1ccccc1N (stereo not given) | inactive
16 | CCCC[N+](CCCC)(CCCC)CCCC | inactive
17 | CCOC(C(=O)OCCN(C)C)(c1ccccc1)c1ccccc1 | inactive
18 | CCCSP(=S)(OCC)Oc1ccc(SC)cc1 (stereo not given) | inactive
19 | C[C@]12C=CC3=C4CCC(=O)C=C4CC[C@H]3[C@@H]1CC[C@@H]2O | inactive
20 | ClCc1ccccc1Cl | inactive

Row | SMILES | Potency
21 | NC(=O)CF | inactive
22 | CCC1CCC(=O)O1 (stereo not given) | inactive
23 | O=C(O)C(F)(F)C(F)(F)C(F)(F)C(F)(F)C(F)(F)C(F)(F)C(F)(F)C(F)(F)F | inactive
24 | COC1CC(=C(c2cccs2)c2cccs2)C[N+](C)(C)C1 (stereo not given) | inactive
25 | C[C@@H]1C[C@@H]([C@H](O)CC2CC(=O)NC(=O)C2)C(=O)[C@@H](C)C1 | inactive
26 | Clc1ccccc1 | inactive
27 | C=CCOCC1CO1 (stereo not given) | inactive
28 | CCOP(=S)(OCC)Oc1ccc(S(C)=O)cc1 (stereo not given) | inactive
29 | CCCCC(CC)CO[N+](=O)[O-] (stereo not given) | inactive
30 | CCOC(=O)c1cn2nc(OP(=S)(OCC)OCC)cc2nc1C | inactive
31 | CCCCCCCCCCCCN(C)C | inactive
32 | CCOC(=O)C1OC1(C)c1ccccc1 (stereo not given) | inactive
33 | CCSCc1ccccc1OC(=O)NC | inactive
34 | CC(C)C1(C)N=C(c2ncccc2C(=O)O)NC1=O (stereo not given) | inactive
35 | COC(=O)Cc1ccccc1 | inactive
36 | NNCCO | inactive
37 | O=C(N/N=C/c1ccc([N+](=O)[O-])o1)c1cc([N+](=O)[O-])cc([N+](=O)[O-])c1O | inactive
38 | Cc1nnc(-c2ccccc2)c(=O)n1N | inactive
39 | CCOC(=O)c1cncn1C(C)c1ccccc1 (stereo not given) | inactive
40 | CNC(=O)Oc1cccc(N=CN(C)C)c1 | inactive
